The record followed here is PubChem BioAssay (EPA / NIEHS).

In general, AC50 refers to the concentration at which the activity in the assay is half-maximal.

Assay [1] is described as follows: ATG_E_Box_CIS: Attagene CIS-FACTORIAL HepG2 Assay for human Enhancer Box (E-box) (AID 2282936). To be noted: HepG2 E-box cis-reporter transcription, actives raise or lower the signal. Summed up:
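Endogenous transcription factor activity was sensed in human HepG2 liver cells through transfected cis-promoter reporter units. After 24 h of dosing, total RNA was reverse-transcribed and reporter cDNA resolved by capillary electrophoresis.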

The nature of assay [2]: ATG_M_61_CIS: Attagene CIS-FACTORIAL HepG2 Assay for M61 Transcription Factor (Internal Marker) (AID 2282937). To be noted: HepG2 Attagene CIS-FACTORIAL M61 internal marker reporter; actives raise or lower the signal. Summed up: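 Background-control endpoint: HepG2 cells with cis-regulated reporter constructs, 24 h exposure, reporter mRNA detected via fluorescent primer extension and capillary electrophoresis; values from bidirectional fitting with DMSO baseline.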

Assay [3] can be described thus: ATG_EGR_CIS: Attagene CIS-FACTORIAL HepG2 Assay for human Early Growth Response 1 (EGR1) (AID 2282938). The settings on record: HepG2 Attagene CIS-FACTORIAL EGR reporter mRNA; actives raise or lower the signal. Summed up: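 Endpoint derived by bidirectional fitting versus DMSO vehicle. Method: cis-promoter reporter units transfected into HepG2, 24 h dosing, RNA isolation, RT-PCR with 6-FAM primer extension and HpaI digestion, then capillary electrophoresis fluorescence detection.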

Assay [4] in a line: ATG_M_19_CIS: Attagene CIS-FACTORIAL HepG2 Assay for M19 Transcription Factor (Internal Marker) (AID 2282939). The settings on record: HepG2 Attagene CIS-FACTORIAL M19 internal marker reporter; actives raise or lower the signal. In short, it runs like this:
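Internal marker readout, fitted in both directions against DMSO, from HepG2 cells carrying transfected cis-element reporter constructs; RT-PCR and capillary electrophoresis of reporter mRNA after 24 h exposure.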

Assay [5] can be described thus: ATG_ERE_CIS: Attagene CIS-FACTORIAL HepG2 Assay for Estrogen Response Element (ERE) (AID 2282940). To be noted: HepG2 ERE cis-reporter, Attagene RNA transcript; actives raise or lower the signal. Summed up:
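After 24 h compound treatment, RNA from transfected HepG2 cells was reverse-transcribed, reporter cDNA PCR-amplified, FAM-labelled, HpaI-cut and resolved by capillary electrophoresis. ERE-driven cis reporter transcripts reflect endogenous factors; gain or loss scored against DMSO.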

Assay [6] can be described thus: ATG_Ets_CIS: Attagene CIS-FACTORIAL HepG2 Assay for human Erythroblast Transformation Specific (ETS) (AID 2282941). The settings on record: HepG2 ETS cis-reporter transcription; AC50: actives raise or lower the signal unless noted; outcome: actives raise or lower the signal unless noted. In short, it runs like this:
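RT-PCR/capillary electrophoresis fluorescence read-out of reporter mRNA; HepG2 transient multi-reporter transfection; 24 h compound exposure; gain or loss of signal fitted bidirectionally relative to DMSO.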

Assay [7] in a line: ATG_FoxO_CIS: Attagene CIS-FACTORIAL HepG2 Assay for human Forkhead box O (FoxO) (AID 2282943). To be noted: HepG2 Attagene cis-reporter, FoxO element, mRNA; actives raise or lower the signal. Summed up:
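Values reflect reporter mRNA induction or loss in HepG2 cells 24 h post-dosing, fitted bidirectionally with DMSO as negative control and baseline. Detection used RT-PCR and fluorescence capillary electrophoresis.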

Assay [8] in a line: ATG_GATA_CIS: Attagene CIS-FACTORIAL HepG2 Assay for human GATA Binding Protein (AID 2282944). The settings on record: HepG2 GATA cis-element reporter, Attagene multiplex mRNA; actives raise or lower the signal. Summed up:
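Reporter transcripts from a GATA cis-regulated unit, among multiplexed reporters in transfected HepG2 cells, were measured by RT-PCR with capillary electrophoresis after 24 h dosing. Induction or loss scored relative to DMSO.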

Assay [9] can be described thus: ATG_GLI_CIS: Attagene CIS-FACTORIAL HepG2 Assay for human Zinc Finger Protein GLI1 (AID 2282945). The settings on record: HepG2, Attagene cis-factorial reporter mRNA, GLI element; actives raise or lower the signal. Summed up: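 HepG2 cells transiently transfected with cis-promoter multiplexed reporter units report endogenous transcription factor activity. After 24 h chemical exposure, reporter mRNA was quantified by RT-PCR, 6-FAM labelling, HpaI digestion and capillary electrophoresis, with bidirectional fitting against DMSO.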

The nature of assay [10]: ATG_GRE_CIS: Attagene CIS-FACTORIAL HepG2 Assay for human Glucocorticoid Response Elements (GRE) (AID 2282947). To be noted: HepG2 GRE cis-reporter, Attagene multiplex mRNA; AC50: actives raise or lower the signal unless noted; outcome: actives raise or lower the signal unless noted. In short, it runs like this:
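Cells (HepG2) bearing transfected cis-promoter reporter transcription units were treated with chemical for 24 hours. Reporter mRNA was measured via RT-PCR with capillary electrophoresis, and activity was fitted in both directions relative to DMSO.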

A short description of assay [11]: ATG_ISRE_CIS: Attagene CIS-FACTORIAL HepG2 Assay for human Interferon Regulatory Factor 1 (IRF1) binding to an Interferon-Stimulated Response Element (ISRE) (AID 2282948). The settings on record: HepG2 ISRE cis-reporter (Attagene), mRNA transcription readout; actives raise or lower the signal. Summed up: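 Read-out: fluorescent RT-PCR products resolved by capillary electrophoresis, reporting endogenous transcription factor activity via ISRE-driven reporter mRNA in transfected HepG2 cells dosed for 24 h; gain or loss fitted relative to DMSO.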

A short description of assay [12]: ATG_M_32_CIS: Attagene CIS-FACTORIAL HepG2 Assay for M32 Transcription Factor (Internal Marker) (AID 2282949).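 Further: background control marker of the multiplexed CIS panel rather than a real target.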 To be noted: HepG2 Attagene cis-factorial M32 reporter, mRNA; actives raise or lower the signal. Summed up:
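HepG2 transfectants (cis-regulated reporter transcription units) dosed 24 h. Reporter mRNA by RT-PCR plus CE, analysed as gain or loss relative to DMSO.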

A short description of assay [13]: ATG_M_06_CIS: Attagene CIS-FACTORIAL HepG2 Assay for M06 Transcription Factor (Internal Marker) (AID 2282950). To be noted: HepG2 Attagene CIS-FACTORIAL M06 internal marker reporter; actives raise or lower the signal. In short, it runs like this:
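Serves as a background control readout. Transfected HepG2 exposed to compounds for 24 h, then reporter transcripts quantified by fluorescent RT-PCR and capillary electrophoresis. Both directions fitted against DMSO baseline.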

Assay [14] has as its target Hypoxia-inducible factor 1-alpha (Homo sapiens) (UniProt Q16665). The experiment in a line: ATG_HIF1a_CIS: Attagene CIS-FACTORIAL HepG2 Assay for human Hypoxia Inducible Factor 1 (HIF1A) (AID 2282951). To be noted: HepG2 Attagene cis-factorial HIF1a reporter transcription; actives raise or lower the signal. Summed up: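 Dosed 24 h, transfected HepG2 cells yielded total RNA whose reporter transcripts were RT-PCR-amplified and sized by capillary electrophoresis using fluorescent labelling; DMSO defined baseline, with gain and loss of signal both fitted.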

For assay [15], the target named is Heat shock factor protein 1 (Homo sapiens) (UniProt Q00613). Kind of assay: ATG_HSE_CIS: Attagene CIS-FACTORIAL HepG2 Assay for human Heat Shock Transcription Factor 1 (HSE) (AID 2282953). To be noted: HepG2 HSE cis-reporter, Attagene RNA transcription; actives raise or lower the signal. In short, it runs like this:
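Endogenous transcription factor activity in transiently transfected HepG2, read as reporter mRNA by RT-PCR with fluorescent capillary electrophoresis after 24 h. Gain or loss of signal fitted versus DMSO baseline.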

A short description of assay [16]: ATG_MRE_CIS: Attagene CIS-FACTORIAL HepG2 Assay for human Metal Responsive Element (MRE) (AID 2282954). To be noted: HepG2 MRE cis-reporter transcription, Attagene multiplex; actives raise or lower the signal. Summed up: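 Cells were transfected with cis-promoter reporter transcription units, then dosed for 24 h. RNA was reverse-transcribed, amplified, fluorescently labelled and resolved by capillary electrophoresis, and activity was fitted in both directions relative to DMSO.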

The target of assay [17] is Bile acid receptor (Homo sapiens) (UniProt Q96RI1). Kind of assay: ATG_IR1_CIS: Attagene CIS-FACTORIAL HepG2 Assay for human Nuclear Receptor Subfamily 1 Group H Member 4 (NR1H4), IR1 submotif (AID 2282946). To be noted: IR1 reporter transcription, actives raise or lower the signal. Summed up:
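Readout: reporter transcript levels by RT-PCR with fluorescent capillary electrophoresis, from HepG2 cells transiently transfected with multiplexed cis-regulated reporters and dosed 24 h. Gain- or loss-of-signal fitted versus DMSO negative control.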

The target in assay [18] is Hepatocyte nuclear factor 6 (Homo sapiens) (UniProt Q9UBC0). Kind of assay: ATG_HNF6_CIS: Attagene CIS-FACTORIAL HepG2 Assay for human Hepatocyte Nuclear Factor 6 (HNF6) (AID 2282952). The settings on record: HepG2 Attagene cis-factorial HNF6 reporter transcription; actives raise or lower the signal. Summed up:
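Using cis-element reporters in HepG2 liver cells, the assay tracks endogenous factor-driven transcription 24 h post-dosing. Signal comes from 6-FAM-labelled, HpaI-digested RT-PCR fragments, with gain or loss scored against DMSO.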

Assay [19] can be described thus: ATG_PBREM_CIS: Attagene CIS-FACTORIAL HepG2 Assay for human Phenobarbital-responsive Enhancer Module (PBREM) (AID 2282955). To be noted: HepG2 PBREM cis-reporter, Attagene multiplexed transcription; actives raise or lower the signal. Summed up:
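Transfected liver-derived HepG2 cells exposed 24 h; PBREM reporter transcript quantified via RT-PCR and capillary electrophoresis, with activity in either direction referenced to DMSO.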

The target of assay [20] is Hepatocyte nuclear factor 3-beta (Homo sapiens) (UniProt Q9Y261). Kind of assay: ATG_FoxA2_CIS: Attagene CIS-FACTORIAL HepG2 Assay for human Forkhead box A2 (FOXA2) (AID 2282942). The settings on record: HepG2 cis-reporter transcription factor activity, 24 h; actives raise or lower the signal. Summed up: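 Measured: reporter mRNA induction or loss in HepG2 transiently carrying multiple cis-regulated reporter units, 24 h after dosing. Quantified by RT-PCR plus capillary electrophoresis, normalised to DMSO.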
Sequence of Hepatocyte nuclear factor 3-beta (Homo sapiens) (Q9Y261 whole entry, looked up): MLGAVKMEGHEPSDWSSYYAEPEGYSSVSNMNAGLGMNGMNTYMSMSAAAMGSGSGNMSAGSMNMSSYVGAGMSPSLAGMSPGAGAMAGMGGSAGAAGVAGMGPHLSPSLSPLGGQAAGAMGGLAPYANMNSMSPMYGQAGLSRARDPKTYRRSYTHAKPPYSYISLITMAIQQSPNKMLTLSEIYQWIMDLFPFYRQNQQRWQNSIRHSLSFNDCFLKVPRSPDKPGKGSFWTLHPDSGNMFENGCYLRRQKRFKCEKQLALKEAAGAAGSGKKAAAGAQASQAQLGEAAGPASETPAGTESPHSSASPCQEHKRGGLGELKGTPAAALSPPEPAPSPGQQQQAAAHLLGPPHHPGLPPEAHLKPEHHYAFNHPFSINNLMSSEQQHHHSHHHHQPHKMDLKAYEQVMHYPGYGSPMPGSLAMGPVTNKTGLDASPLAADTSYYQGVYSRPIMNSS

Active and inactive are the calls of the source. How the source made its calls: active means hit-call score of the fitted dose curve at least 0.9, where 1 is the maximum; inactive means score below 0.9.

Sequence of Hypoxia-inducible factor 1-alpha (Homo sapiens) (Q16665 whole entry, looked up): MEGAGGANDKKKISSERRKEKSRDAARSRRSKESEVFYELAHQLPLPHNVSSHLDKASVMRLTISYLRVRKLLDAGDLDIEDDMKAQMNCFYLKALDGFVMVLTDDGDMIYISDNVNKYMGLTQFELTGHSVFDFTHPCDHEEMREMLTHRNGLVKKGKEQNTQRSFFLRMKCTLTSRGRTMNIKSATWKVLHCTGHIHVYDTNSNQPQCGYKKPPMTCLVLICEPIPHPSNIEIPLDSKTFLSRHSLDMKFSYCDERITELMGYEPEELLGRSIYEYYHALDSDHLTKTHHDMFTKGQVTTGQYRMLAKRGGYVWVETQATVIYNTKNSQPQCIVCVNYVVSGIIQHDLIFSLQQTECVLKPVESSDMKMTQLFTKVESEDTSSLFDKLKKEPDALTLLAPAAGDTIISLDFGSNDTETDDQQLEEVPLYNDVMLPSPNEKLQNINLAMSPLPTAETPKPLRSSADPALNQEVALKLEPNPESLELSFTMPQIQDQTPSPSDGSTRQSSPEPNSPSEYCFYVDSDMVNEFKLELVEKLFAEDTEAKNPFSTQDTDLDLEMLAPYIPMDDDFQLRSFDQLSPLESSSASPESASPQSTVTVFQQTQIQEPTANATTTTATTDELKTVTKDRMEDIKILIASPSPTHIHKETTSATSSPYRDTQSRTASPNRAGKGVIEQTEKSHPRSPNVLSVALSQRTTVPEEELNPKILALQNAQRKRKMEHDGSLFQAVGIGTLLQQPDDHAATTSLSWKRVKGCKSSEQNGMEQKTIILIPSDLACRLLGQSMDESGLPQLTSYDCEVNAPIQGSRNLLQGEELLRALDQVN
Sequence of Bile acid receptor (Homo sapiens) (Q96RI1 whole entry, looked up): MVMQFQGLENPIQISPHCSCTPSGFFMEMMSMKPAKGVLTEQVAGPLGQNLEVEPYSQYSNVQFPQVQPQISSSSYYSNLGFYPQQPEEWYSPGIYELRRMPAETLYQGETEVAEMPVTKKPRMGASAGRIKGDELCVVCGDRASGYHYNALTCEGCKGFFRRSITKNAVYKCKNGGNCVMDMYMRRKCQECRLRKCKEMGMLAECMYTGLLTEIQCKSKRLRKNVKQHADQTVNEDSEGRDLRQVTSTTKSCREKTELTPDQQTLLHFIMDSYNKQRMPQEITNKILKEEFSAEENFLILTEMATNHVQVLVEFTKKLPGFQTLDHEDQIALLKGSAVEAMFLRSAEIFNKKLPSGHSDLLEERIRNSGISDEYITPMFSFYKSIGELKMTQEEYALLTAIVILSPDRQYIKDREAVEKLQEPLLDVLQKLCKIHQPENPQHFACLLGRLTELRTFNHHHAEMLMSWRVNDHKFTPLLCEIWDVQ
Sequence of Hepatocyte nuclear factor 6 (Homo sapiens) (Q9UBC0 whole entry, looked up, the tested form may be a part): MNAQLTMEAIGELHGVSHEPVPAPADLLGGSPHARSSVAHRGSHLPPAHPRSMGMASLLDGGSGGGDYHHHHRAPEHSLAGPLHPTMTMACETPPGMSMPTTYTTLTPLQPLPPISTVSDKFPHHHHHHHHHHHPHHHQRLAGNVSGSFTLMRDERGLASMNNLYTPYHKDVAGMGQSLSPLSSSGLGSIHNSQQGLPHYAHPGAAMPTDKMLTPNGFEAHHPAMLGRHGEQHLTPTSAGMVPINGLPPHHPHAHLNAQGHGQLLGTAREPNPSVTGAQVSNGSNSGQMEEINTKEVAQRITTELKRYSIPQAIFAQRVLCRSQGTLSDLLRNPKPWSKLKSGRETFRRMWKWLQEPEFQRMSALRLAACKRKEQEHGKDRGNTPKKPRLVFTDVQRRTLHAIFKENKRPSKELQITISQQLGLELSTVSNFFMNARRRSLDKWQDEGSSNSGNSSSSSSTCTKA
Sequence of Heat shock factor protein 1 (Homo sapiens) (Q00613 whole entry, looked up): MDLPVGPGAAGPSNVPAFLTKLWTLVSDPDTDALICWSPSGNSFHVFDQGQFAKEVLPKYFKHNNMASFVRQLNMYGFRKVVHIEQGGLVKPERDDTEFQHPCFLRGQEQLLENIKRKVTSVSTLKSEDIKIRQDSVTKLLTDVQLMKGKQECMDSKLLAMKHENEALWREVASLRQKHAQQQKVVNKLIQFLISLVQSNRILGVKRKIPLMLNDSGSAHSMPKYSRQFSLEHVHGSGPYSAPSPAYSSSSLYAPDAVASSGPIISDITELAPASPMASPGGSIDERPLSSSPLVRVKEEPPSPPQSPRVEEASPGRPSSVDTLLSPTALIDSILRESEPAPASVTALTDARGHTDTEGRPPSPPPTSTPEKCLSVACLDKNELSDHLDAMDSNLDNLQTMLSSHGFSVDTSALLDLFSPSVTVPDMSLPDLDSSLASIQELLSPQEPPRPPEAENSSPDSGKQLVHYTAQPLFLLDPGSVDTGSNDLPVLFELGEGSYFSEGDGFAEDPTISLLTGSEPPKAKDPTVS

For `CCCCc1oc2ccccc2c1C(=O)c1cc(I)c(OCCN(CC)CC)c(I)c1`, the outcome in assay [1], in assay [5], in [6], in assay [7], in assay [8] and in assay [9] was inactive. The outcome in assay [11] and in [15] was inactive. The AC50 in [2] is 89.1 µM (active); in assay [3], 20.3 µM (active); in [4], 97.7 µM (active); in assay [10], 141 µM (active); in assay [12] it was 127 µM (active); in assay [13] it was 89.1 µM (active). Further, the results for the AC50 in assay [14] and in [16] were 7.78 µM (active) and 18.3 µM (active), respectively.
In the case of `O=S(=O)(O)C(F)(F)C(F)(F)C(F)(F)C(F)(F)C(F)(F)C(F)(F)C(F)(F)C(F)(F)C(F)(F)C(F)(F)F`, the outcome in assay [1], in assay [2], in assay [3], in [4], in assay [5] and in assay [6] was inactive. Further, the outcome in assay [7], in assay [8], in [9], in [17], in assay [10] and in assay [11] was inactive. The outcome in assay [12], in assay [13], in [14], in assay [18], in assay [15] and in [16] was inactive. Further, the outcome in assay [19] was inactive.
Consider `CN(C)CCOC(c1ccccc1)c1ccccc1`, for which the AC50 in [1] was 60.6 µM (active); in [11], 100 µM (active). In addition, the compound was called inactive in assay [2], in [3], in assay [4], in [5], in assay [6] and in assay [20]. Further, the outcome in assay [7], in [8], in [10], in assay [12], in [13] and in [15] was inactive. For the same compound, the call in assay [16] was inactive.
As for `COC(=O)CC(C(C)=O)C(=O)OC` (configuration not stated), the result in assay [1], in [2], in [3], in assay [4], in assay [5] and in [6] was inactive. In addition, the result in assay [20], in assay [7], in [8], in [17], in [10] and in assay [12] was inactive. Further, the compound was called inactive in [13], in [14], in [18], in assay [15] and in [19].
